{"source": "the supplement of paper PMC10037445", "key": {"RAW-Dual [1]": {"system": "RAW-Dual", "assay": "IRF Lucia reporter activity, fold change vs agonist alone; cytotoxicity flag (confluency mask): not cytotoxic; higher = enhanced IRF activity", "procedure,_shortened": "(§1)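 RAW-Dual macrophages (50,000 cells/well in DMEM, 384-well plates) received 50 nL of library stock by pin tool, then a PRR agonist 1 h later, and were kept at 37 °C, 5% CO2. After 20 hours, supernatant was read for IRF by QuantiLuc luminescence and for NF-κB by QuantiBlue absorbance at 620 nm. Reporter activity is fold change over agonist-alone wells. Cytotoxic wells had IncuCyte confluency below 70% of agonist controls in both mask sets.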"}, "RAW-Dual [2]": {"system": "RAW-Dual", "assay": "IRF Lucia reporter activity, fold change vs agonist alone; cytotoxicity flag (confluency mask): cytotoxic (confluency <70% of control); higher = enhanced IRF activity", "procedure,_shortened": "as §1"}, "RAW-Dual [3]": {"system": "RAW-Dual", "assay": "IRF Lucia reporter activity, fold change vs agonist alone; higher = enhanced IRF activity", "conditions": "agonist: MPLA (TLR4) […]", "procedure,_shortened": "as §1"}, "[4]": {"conditions": "agonist: 3'3'-cGAMP (STING) 10 ug/mL"}, "[5]": {"conditions": "library stock concentration (final ~1000-fold dilution): 10 mM, cytotoxicity flag (confluency mask): cytotoxic (confluency <70% of control)"}, "[6]": {"conditions": "library stock concentration (final ~1000-fold dilution): 10 mM, cytotoxicity flag (confluency mask): not cytotoxic"}}, "note": "Whole data set: some 2,900 compounds, median “IRF Lucia reporter activity, fold change vs agonist alone” near 0.9, cut for the highest 2% near 2.8. For the sample, the highest values were picked, then their nearest neighbours and some compounds at random."}
{"molecule": "O=C(Nc1nc2cccc(-c3ccc(CN4CCS(=O)(=O)CC4)cc3)n2n1)C1CC1", "note": "(library stock concentration (final ~1000-fold dilution): 10 mM)", "values": [{"measurement": "IRF Lucia reporter activity", "setting": "RAW-Dual [1]; [4]", "result": 1.1}, {"measurement": "IRF Lucia reporter activity", "setting": "RAW-Dual [1]; agonist: LPS (TLR4) 0.1 ug/mL", "result": 3.4}]}
{"molecule": "CNCCC=C1c2ccccc2CCc2ccccc21.Cl", "note": "(library stock concentration (final ~1000-fold dilution): 10 mM)", "values": [{"measurement": "IRF Lucia reporter activity", "setting": "RAW-Dual [2]; [4]", "result": 0.464}, {"measurement": "IRF Lucia reporter activity", "setting": "RAW-Dual [2]; agonist: LPS (TLR4) 0.1 ug/mL", "result": 1.52}]}
{"molecule": "CNCCC=C1c2ccccc2CCc2ccccc21.Cl", "values": [{"measurement": "IRF Lucia reporter activity", "setting": "RAW-Dual [3]; [5]", "result": 1.38}]}
{"molecule": "CN(C)c1ccc(O)c2c1CC1CC3C(N(C)C)C(O)=C(C(N)=O)C(=O)C3(O)C(O)=C1C2=O.Cl", "note": "(stereo unspecified)", "values": [{"measurement": "IRF Lucia reporter activity", "setting": "RAW-Dual [3]; library stock concentration (final ~1000-fold dilution): 2 mM water, cytotoxicity flag (confluency mask): not cytotoxic", "result": 1.28}]}
{"molecule": "CN(C)c1ccc(O)c2c1CC1CC3C(N(C)C)C(O)=C(C(N)=O)C(=O)C3(O)C(O)=C1C2=O.Cl", "note": "(stereo unspecified) (library stock concentration (final ~1000-fold dilution): 2 mM water)", "values": [{"measurement": "IRF Lucia reporter activity", "setting": "RAW-Dual [1]; [4]", "result": 1.09}, {"measurement": "IRF Lucia reporter activity", "setting": "RAW-Dual [1]; agonist: LPS (TLR4) 0.1 ug/mL", "result": 0.851}]}
{"molecule": "Cc1sc2c(c1C)C(c1ccc(Cl)cc1)=N[C@@H](CC(=O)NCCCCCCCCNC(=O)COc1cccc3c1C(=O)N(C1CCC(=O)NC1=O)C3=O)c1nnc(C)n1-2", "note": "(stereo partly specified) (library stock concentration (final ~1000-fold dilution): 10 mM)", "values": [{"measurement": "IRF Lucia reporter activity", "setting": "RAW-Dual [2]; [4]", "result": 0.189}, {"measurement": "IRF Lucia reporter activity", "setting": "RAW-Dual [2]; agonist: LPS (TLR4) 0.1 ug/mL", "result": 0.244}]}
{"molecule": "CC(C)(O)c1ccccc1CCC(SCC1(CC(=O)O)CC1)c1cccc(/C=C/c2ccc3ccc(Cl)cc3n2)c1", "note": "(stereo unspecified)", "values": [{"measurement": "IRF Lucia reporter activity", "setting": "RAW-Dual [3]; [5]", "result": 0.73}]}
{"molecule": "CC(C)(O)c1ccccc1CCC(SCC1(CC(=O)O)CC1)c1cccc(/C=C/c2ccc3ccc(Cl)cc3n2)c1", "note": "(stereo unspecified) (library stock concentration (final ~1000-fold dilution): 10 mM)", "values": [{"measurement": "IRF Lucia reporter activity", "setting": "RAW-Dual [2]; [4]", "result": 0.492}, {"measurement": "IRF Lucia reporter activity", "setting": "RAW-Dual [2]; agonist: LPS (TLR4) 0.1 ug/mL", "result": 1.52}]}
{"molecule": "CCOC(=O)CCNc1cc(N2CCc3ccccc3CC2)nc(-c2ccccn2)n1.Cl", "note": "(library stock concentration (final ~1000-fold dilution): 10 mM)", "values": [{"measurement": "IRF Lucia reporter activity", "setting": "RAW-Dual [1]; [4]", "result": 1.03}, {"measurement": "IRF Lucia reporter activity", "setting": "RAW-Dual [1]; agonist: LPS (TLR4) 0.1 ug/mL", "result": 1.04}]}
{"molecule": "CCOC(=O)CCNc1cc(N2CCc3ccccc3CC2)nc(-c2ccccn2)n1.Cl", "values": [{"measurement": "IRF Lucia reporter activity", "setting": "RAW-Dual [3]; [6]", "result": 1}]}
{"molecule": "Cc1cccc(/C=N/Nc2cc(N3CCOCC3)nc(OCCc3ccccn3)n2)c1", "note": "(library stock concentration (final ~1000-fold dilution): 10 mM)", "values": [{"measurement": "IRF Lucia reporter activity", "setting": "RAW-Dual [1]; [4]", "result": 0.326}, {"measurement": "IRF Lucia reporter activity", "setting": "RAW-Dual [1]; agonist: LPS (TLR4) 0.1 ug/mL", "result": 2.84}]}
{"molecule": "Cc1cccc(/C=N/Nc2cc(N3CCOCC3)nc(OCCc3ccccn3)n2)c1", "values": [{"measurement": "IRF Lucia reporter activity", "setting": "RAW-Dual [3]; [6]", "result": 3.08}]}
{"molecule": "CCC(NC(=O)C(C)NC)C(=O)N1CC(O)CC1Cc1c(-c2[nH]c3cc(F)ccc3c2CC2CC(O)CN2C(=O)C(CC)NC(=O)C(C)NC)[nH]c2cc(F)ccc12", "note": "(stereo unspecified)", "values": [{"measurement": "IRF Lucia reporter activity", "setting": "RAW-Dual [3]; [6]", "result": 0.519}]}
{"molecule": "CCC(NC(=O)C(C)NC)C(=O)N1CC(O)CC1Cc1c(-c2[nH]c3cc(F)ccc3c2CC2CC(O)CN2C(=O)C(CC)NC(=O)C(C)NC)[nH]c2cc(F)ccc12", "note": "(stereo unspecified) (library stock concentration (final ~1000-fold dilution): 10 mM)", "values": [{"measurement": "IRF Lucia reporter activity", "setting": "RAW-Dual [1]; [4]", "result": 0.626}, {"measurement": "IRF Lucia reporter activity", "setting": "RAW-Dual [1]; agonist: LPS (TLR4) 0.1 ug/mL", "result": 0.632}]}
{"molecule": "Cc1ccc(CN(CC(O)COc2cccc3[nH]ccc23)C(C)(C)C)cc1", "note": "(stereo unspecified) (library stock concentration (final ~1000-fold dilution): 10 mM)", "values": [{"measurement": "IRF Lucia reporter activity", "setting": "RAW-Dual [2]; [4]", "result": 0.837}, {"measurement": "IRF Lucia reporter activity", "setting": "RAW-Dual [2]; agonist: LPS (TLR4) 0.1 ug/mL", "result": 1.9}]}
{"molecule": "Cc1cc(C(C)Nc2ccccc2C(=O)O)c2nc(N3CCOCC3)cc(=O)n2c1", "note": "(stereo unspecified)", "values": [{"measurement": "IRF Lucia reporter activity", "setting": "RAW-Dual [3]; [6]", "result": 0.843}]}
{"molecule": "Cc1cc(C(C)Nc2ccccc2C(=O)O)c2nc(N3CCOCC3)cc(=O)n2c1", "note": "(stereo unspecified) (library stock concentration (final ~1000-fold dilution): 10 mM)", "values": [{"measurement": "IRF Lucia reporter activity", "setting": "RAW-Dual [1]; [4]", "result": 1}, {"measurement": "IRF Lucia reporter activity", "setting": "RAW-Dual [1]; agonist: LPS (TLR4) 0.1 ug/mL", "result": 1.04}]}
{"molecule": "CC(O)CO.CCOc1ccc(Cc2cc(C3OC(CO)C(O)C(O)C3O)ccc2Cl)cc1.O", "note": "(stereo unspecified) (library stock concentration (final ~1000-fold dilution): 10 mM)", "values": [{"measurement": "IRF Lucia reporter activity", "setting": "RAW-Dual [1]; [4]", "result": 1.07}, {"measurement": "IRF Lucia reporter activity", "setting": "RAW-Dual [1]; agonist: LPS (TLR4) 0.1 ug/mL", "result": 1.03}]}
{"molecule": "CC(O)CO.CCOc1ccc(Cc2cc(C3OC(CO)C(O)C(O)C3O)ccc2Cl)cc1.O", "note": "(stereo unspecified)", "values": [{"measurement": "IRF Lucia reporter activity", "setting": "RAW-Dual [3]; [6]", "result": 1.05}]}
{"molecule": "CC(Cn1cnc2c(N)ncnc21)OCP(=O)(O)O", "note": "(stereo unspecified) (library stock concentration (final ~1000-fold dilution): 10 mM)", "values": [{"measurement": "IRF Lucia reporter activity", "setting": "RAW-Dual [1]; [4]", "result": 1}, {"measurement": "IRF Lucia reporter activity", "setting": "RAW-Dual [1]; agonist: LPS (TLR4) 0.1 ug/mL", "result": 1}]}
{"molecule": "CC(C)(C)C(=O)OCOP(=O)(COCCn1cnc2c(N)ncnc21)OCOC(=O)C(C)(C)C", "note": "(library stock concentration (final ~1000-fold dilution): 10 mM)", "values": [{"measurement": "IRF Lucia reporter activity", "setting": "RAW-Dual [1]; [4]", "result": 2.04}, {"measurement": "IRF Lucia reporter activity", "setting": "RAW-Dual [1]; agonist: LPS (TLR4) 0.1 ug/mL", "result": 2.36}]}
{"molecule": "CC(Cn1cnc2c(N)ncnc21)OCP(=O)(O)O", "note": "(stereo unspecified)", "values": [{"measurement": "IRF Lucia reporter activity", "setting": "RAW-Dual [3]; [6]", "result": 1.05}]}
{"molecule": "Nc1ncnc2c1ncn2C(C=O)OC(C=O)CO", "note": "(stereo unspecified) (library stock concentration (final ~1000-fold dilution): 10 mM)", "values": [{"measurement": "IRF Lucia reporter activity", "setting": "RAW-Dual [1]; [4]", "result": 0.427}, {"measurement": "IRF Lucia reporter activity", "setting": "RAW-Dual [1]; agonist: LPS (TLR4) 0.1 ug/mL", "result": 0.724}]}
{"molecule": "CC(C)(C)C(=O)OCOP(=O)(COCCn1cnc2c(N)ncnc21)OCOC(=O)C(C)(C)C", "values": [{"measurement": "IRF Lucia reporter activity", "setting": "RAW-Dual [3]; [6]", "result": 2.95}]}
{"molecule": "Cc1ccc(C2OC(CO)C(O)C(O)C2O)cc1Cc1ccc(-c2ccc(F)cc2)s1.Cc1ccc(C2OC(CO)C(O)C(O)C2O)cc1Cc1ccc(-c2ccc(F)cc2)s1.O", "note": "(stereo unspecified)", "values": [{"measurement": "IRF Lucia reporter activity", "setting": "RAW-Dual [3]; [5]", "result": 0.0328}]}
{"molecule": "Cc1ccc(C2OC(CO)C(O)C(O)C2O)cc1Cc1ccc(-c2ccc(F)cc2)s1.Cc1ccc(C2OC(CO)C(O)C(O)C2O)cc1Cc1ccc(-c2ccc(F)cc2)s1.O", "note": "(stereo unspecified) (library stock concentration (final ~1000-fold dilution): 10 mM)", "values": [{"measurement": "IRF Lucia reporter activity", "setting": "RAW-Dual [2]; [4]", "result": 0.0212}, {"measurement": "IRF Lucia reporter activity", "setting": "RAW-Dual [2]; agonist: LPS (TLR4) 0.1 ug/mL", "result": 0.026}]}
